Reference: PubChem BioAssay (NCI)
Where “and” joins values, the source holds several entries; their conditions need not be identical. Equal values may be shown once. Compounds without any hit were thinned out: in the full panel of roughly 79,000, 15% have a hit. Some structures have more than one record in an assay (separate samples or runs), and their calls can disagree. Calls of active or inactive are those of the source. No stated cut-off is given here; in the data, active means growth inhibition above about 70%; inactive means the rest.

Legend:
[1] = NCI Yeast Anticancer Drug Screen. Data for the rad50 strain (AID 155);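 further: 0% = growth of vehicle-only cultures of the same strain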; conditions: S. cerevisiae rad50 strain growth inhibition, stronger effect = higher value
Method in brief: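 A DNA repair-deficient yeast mutant serves as the test organism; compound-induced growth inhibition is calculated against vehicle-treated cells.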

[2] = NCI Yeast Anticancer Drug Screen. Data for the mec2-1 strain (AID 157); conditions: S. cerevisiae mec2-1 strain, stronger effect = higher value
Method in brief: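 Cells of the genetically defined mec2-1 yeast strain are incubated with test compound. Inhibition of growth is calculated against vehicle-treated controls.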

[3] = NCI Yeast Anticancer Drug Screen. Data for the sgs1 mgt1 strain (AID 161);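 further: 0% = growth of cultures given vehicle only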; conditions: S. cerevisiae sgs1 mgt1 strain, stronger effect = higher value
Method in brief: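 Read-out: growth inhibition vs vehicle controls. Cells: mutant yeast strain deficient in DNA damage repair.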

[4] = NCI Yeast Anticancer Drug Screen. Data for the cln2 rad14 strain (AID 165);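 further: 0% = growth equal to vehicle treated cultures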; conditions: S. cerevisiae cln2 rad14 strain, stronger effect = higher value
Method in brief: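 The screen exposed genetically defined yeast (cln2 rad14) to test compounds and scored growth inhibition relative to vehicle-treated controls.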

[5] = NCI Yeast Anticancer Drug Screen. Data for the bub3 strain (AID 167); conditions: S. cerevisiae bub3 mutant strain, stronger effect = higher value
Method in brief: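 Inhibition values come from growth of compound-treated mutant yeast normalised to vehicle-treated controls.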

[6] = NCI Yeast Anticancer Drug Screen. Data for the mlh1 rad18 strain (AID 175); conditions: S. cerevisiae mlh1 rad18 strain growth inhibition, stronger effect = higher value
Method in brief: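 Compound-treated yeast growth, normalised to vehicle controls. Strain bears defined DNA repair mutations.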

[7] = at 5.0 µM (retest, dose inferred, filed as 0.5)
[8] = at 50.0 µM (retest, dose inferred, filed as 5.0)

Measured: growth inhibition

COC(=O)c1nnn(-c2ccc(S(N)(=O)=O)cc2)c1N
inactive: [1]; [7] -9% | [1]; [8] -16% | [1]; at 50.0 µM 36.6% | [2]; [7] -4% | [2]; [8] -10% | [2]; at 50.0 µM 19.6% | [3]; [7] -9% | [3]; [8] -20% | [3]; at 50.0 µM 53.5% | [4]; [7] 1% | [4]; [8] 1% | [4]; at 50.0 µM 18.7% | [5]; [7] -22% | [5]; [8] -7% | [5]; at 50.0 µM -4.45% | [6]; [7] -13% | [6]; [8] -23% | [6]; at 50.0 µM 64.9%

CCOC(=O)C(CN)(c1ccccc1)c1ccccc1
inactive: [1]; [7] -7% | [1]; [8] 1% | [1]; at 50.0 µM 11.8% | [2]; [7] -4% | [2]; [8] 8% | [2]; at 50.0 µM -5.4% | [3]; [7] -4% | [3]; [8] -13% | [3]; at 50.0 µM 5.35% | [4]; [7] 2% | [4]; [8] -12% | [4]; at 50.0 µM 43.8% | [5]; [7] -4% | [5]; [8] 0% | [5]; at 50.0 µM -1.15% | [6]; [7] -7% | [6]; [8] -10% | [6]; at 50.0 µM 17.1%

C=C(C)C(=O)Oc1ccc(N=Nc2ccccc2)ccc1=O
active: [1]; [8] 89% | [1]; at 50.0 µM 95.3% | [2]; [8] 93% | [2]; at 50.0 µM 81% | [3]; [8] 93% | [3]; at 50.0 µM 93% | [4]; [8] 77% | [5]; [8] 86% | [5]; at 50.0 µM 81.8% | [6]; [8] 96% | [6]; at 50.0 µM 94.5%
inactive: [1]; [7] 2% | [2]; [7] 5% | [3]; [7] 6% | [4]; [7] 4% | [4]; at 50.0 µM 59.9% | [5]; [7] -2% | [6]; [7] 12%

O=C1C(CN(Cc2ccccc2)Cc2ccccc2)CCCC1CN(Cc1ccccc1)Cc1ccccc1 (stereo not drawn)
80.8% (active) and 14.2% (inactive): [6]; at 50.0 µM
72.7% (active) and 21.9% (inactive): [3]; at 50.0 µM
inactive: [1]; [7] 4% | [1]; [8] 17% | [2]; [7] -3% | [2]; [8] 22% | [3]; [7] 4% | [3]; [8] 46% | [4]; [7] -20% | [4]; [8] 7% | [4]; at 50.0 µM 23.6% and 67.8% | [5]; [7] -16% | [5]; [8] 47% | [6]; [7] -3% | [6]; [8] 58%
90.6% (active) and -1.45% (inactive): [1]; at 50.0 µM
73% (active) and 25.6% (inactive): [2]; at 50.0 µM
83.2% (active) and 21.4% (inactive): [5]; at 50.0 µM

O=C1OC(c2cccnc2)OC(c2ccccc2)=C1C(=O)c1ccccc1 (stereo not drawn)
active: [1]; [8] 99% | [1]; at 50.0 µM 99.4% | [2]; [8] 99% | [2]; at 50.0 µM 99.5% | [3]; [8] 98% | [3]; at 50.0 µM 99.5% | [4]; [8] 99% | [4]; at 50.0 µM 98.7% | [5]; [8] 99% | [5]; at 50.0 µM 98.8% | [6]; [8] 99% | [6]; at 50.0 µM 99.2%
inactive: [1]; [7] 5% | [2]; [7] 23% | [3]; [7] 4% | [4]; [7] 12% | [5]; [7] -4% | [6]; [7] 33%

COc1cc(NCCCCCCC2CCCCN2)c2ncccc2c1 (stereo not drawn)
inactive: [1]; [7] 0% and 4% | [2]; [7] -1% | [2]; [8] 47% and 23% | [2]; at 50.0 µM 49.2% and 45.4% | [3]; [7] -7% and 0% | [4]; [7] 5% and 3% | [4]; [8] 27% and 61% | [4]; at 50.0 µM 14.1% and 11.3% | [5]; [7] 1% and 4% | [5]; [8] 54% and 37% | [6]; [7] 3% and 2%
active: [1]; [8] 81% and 71% | [3]; [8] 71% and 81% | [6]; [8] 89% and 78%
40.6% (inactive) and 88% (active): [3]; at 50.0 µM
53.4% (inactive) and 71.5% (active): [5]; at 50.0 µM
61% (inactive) and 94.5% (active): [6]; at 50.0 µM
50.5% (inactive) and 85.7% (active): [1]; at 50.0 µM

O=S(=O)(c1ccc(F)cc1)c1ccc(F)cc1
inactive: [1]; [7] -4% | [1]; [8] -4% | [1]; at 50.0 µM -4.4% and 11.7% | [2]; [7] 10% | [2]; [8] 19% | [2]; at 50.0 µM -35.6% and -12.2% | [3]; [7] -6% | [3]; [8] -1% | [3]; at 50.0 µM -3.8% and -3.55% | [4]; [7] -5% | [4]; [8] -7% | [4]; at 50.0 µM 3.2% and 47.4% | [5]; [7] -1% | [5]; [8] 0% | [5]; at 50.0 µM -4.15% and 19.1% | [6]; [7] 3% | [6]; [8] 10% | [6]; at 50.0 µM 6.7% and 35.2%

O=C(Nc1cc(-c2ccccc2)[nH]n1)c1ccccc1F
active: [1]; at 50.0 µM 88.1% | [2]; at 50.0 µM 86% | [3]; [8] 83% | [3]; at 50.0 µM 92.8% | [5]; at 50.0 µM 89.3% | [6]; [8] 86% | [6]; at 50.0 µM 89.6%
inactive: [1]; [7] 41% | [1]; [8] 59% | [2]; [7] 35% | [2]; [8] 69% | [3]; [7] 39% | [4]; [7] 30% | [4]; [8] 54% | [4]; at 50.0 µM 66.5% | [5]; [7] 42% | [5]; [8] 55% | [6]; [7] 43%

CC(=O)Oc1cccc2cccnc12
active: [1]; [7] 99% | [1]; [8] 99% | [1]; at 50.0 µM 99.2% | [2]; [7] 91% | [2]; [8] 100% | [2]; at 50.0 µM 99.3% | [3]; [7] 98% | [3]; [8] 100% | [3]; at 50.0 µM 89.2% | [4]; [7] 88% | [4]; [8] 99% | [4]; at 50.0 µM 98.8% | [5]; [7] 98% | [5]; [8] 100% | [5]; at 50.0 µM 99.2% | [6]; [7] 96% | [6]; [8] 99% | [6]; at 50.0 µM 98.1%

Nc1ccc2cc3ccc(N)cc3nc2c1
15.5% (inactive) and 77% (active): [6]; at 50.0 µM
38.1% (inactive) and 73.2% (active): [1]; at 50.0 µM
inactive: [1]; [7] 21% | [2]; [7] 9% | [2]; [8] 31% | [2]; at 50.0 µM 32.5% and 54.3% | [3]; [7] 11% | [3]; [8] 37% | [3]; at 50.0 µM 3.15% and 35% | [4]; [7] 12% | [4]; [8] 11% | [4]; at 50.0 µM 9.45% and 69.2% | [5]; [7] 6% | [5]; [8] 20% | [5]; at 50.0 µM 19.8% and 36.3% | [6]; [7] 9% | [6]; [8] 51%
active: [1]; [8] 86%

Nc1ccc2c3c(cccc13)C(=O)N(CCCBr)C2=O
inactive: [1]; [7] 9% | [2]; [7] -5% | [2]; [8] 67% | [2]; at 50.0 µM 0.7% | [3]; [7] -17% | [3]; at 50.0 µM 55.4% | [4]; [7] 16% | [4]; at 50.0 µM 45.1% | [5]; [7] 6% | [5]; at 50.0 µM 5.15% | [6]; [7] 32%
active: [1]; [8] 98% | [1]; at 50.0 µM 92.9% | [3]; [8] 80% | [4]; [8] 88% | [5]; [8] 78% | [6]; [8] 94% | [6]; at 50.0 µM 82.8%
